From PubChem BioAssay (Tox21)
Values joined by “and” are separate entries in the source; they are usually repeats but may differ in a detail not shown here. Equal values may be shown once. Results filed as inconclusive are left out. A number with no mark means an inactive call. Active and inactive are the calls of the source. Calls follow the shape of the dose curve; as a rule, active = well fitted cell-killing curve with a large enough effect in the repeat runs; inconclusive = weak or mixed curves, or effect the other way; inactive = no such curve, though single readings can be large or run the other way.

assay: Caspase-3/7 induction in CHO-K1 cells by small molecules, qHTS cell viability counter screen (AID 1346979); conditions: CellTiter-Fluor fluorescence, 17 h; series mostly up to 92.4 µM; activity change, negative = cytotoxicity: at the top concentration; also: nearly all actives have a fitted effect of over 35% in size
From the text: National Center for Advancing Translational Sciences [NCATS]
NIH Chemical Genomics Center [NCGC]
U.S. Environmental Protection Agency [EPA]
National Institutes of Environmental Health Sciences [NIEHS]
National Toxicology Program [NTP]
U.S. Food and Drug Administration [FDA]
Apoptosis is a process of programmed cell death and plays a central role in the development of multicellular organisms. It is a highly regulated process and induces cell death by activating caspases, which are the members of cysteine aspartic acid-specific protease (caspase) family. Caspases involved in apoptosis are classified by their mechanism of action as initiator caspases (caspase-2, -8, -9 and -10) and executioner caspases (caspase-3, -6, and -7). Inhibition of apoptosis results in number of cancers, autoimmune diseases, inflammatory diseases and viral infection. To identify small molecule compounds that induce apoptosis, a homogeneous, luminescent Caspase-Glo 3/7 assay was used. Wild type CHO-K1 cells were used to screen Tox21 libraries for identifying caspase-3/7 activity inducers. Also cytotoxicity of the compounds was tested in parallel by measuring the cell viability using CellTiter-Fluor assay system in the same wells.
Tox21 Assay Protocol Summary:
CHO-K1 cells were dispensed at 1,500 per well in 5uL of culture medium into white solid bottom 1536-well plates (Corning Life Sciences, Corning, NY) using a Multidrop Combi (Thermo Scientific, Waltham, MA) dispenser. The assay plates were incubated at 37 C and 5% CO2 for 5hr, and then 23nL of compounds dissolved in DMSO and positive control were transferred using a Pintool station (Wako, San Diego, CA). The assay plates were incubated at 37C and 5% CO2 for 17hr. For cytotoxicity read, after 16hr incubation at 37C, 1uL CellTiter-Fluor reagent (Promega Corporation, Madison, WI) was added to each well of the assay plates using Flying Reagent Dispenser (FRD, Aurora Discovery, San Diego, CA). After 1hr incubation at 37C and 5% CO2, the fluorescence signal was quantified using a ViewLux plate reader (PerkinElmer, Shelton, CT).
% is scaled to controls: 0 for no effect and ±100 for the full control effect; potency is read from the fitted curve at half-maximal effect.

Compound	activity change, negative = cytotoxicity	Potency
CCOC(=S)SSC(=S)OCC	0.682%	–
C=Cc1c(C)c2cc3[nH]c(cc4nc(cc5nc(cc1[nH]2)C(C)=C5CCC(=O)O)C(CCC(=O)O)=C4C)c(C)c3C=C	–	21.1 µM (active)
NCCCN(CCO)CCO	6.6%	–
Cn1sccc1=O	–	30.6 µM (active) and 43.3 µM (active)
Cc1ccc(C(C)c2ccc(C)c(C)c2)cc1C	6.64%	–
CC1=CCC(C(C)C)C=C1 (stereo not given)	0.213%	–
CCCCOC(=O)c1ccccc1C(=O)OCC(CC)CCCC (stereo not given)	7.16%	–
C=CCCCCCC	-0.127%	–
O=C(c1ccccc1)c1ccc2n1CCC2C(=O)O (stereo not given)	9.67% [at 42.5 µM]	–
C=C(C)C(=O)OCCOc1ccccc1	0.304%	–
O=C(CCN1CCN2CCCC2C1)N1c2ccccc2Sc2ccc(Cl)cc21 (stereo not given)	-16.9% [at 19 µM]	–
CCN1CCC[C@H]1CNC(=O)c1c(OC)ccc(Br)c1OC	4.94% [at 42.5 µM]	–
CC[C@H](C)[C@@H](C(=O)O)n1sc2ccccc2c1=O	0.0022%	–
COC(=O)C(C)=O	7.85%	–
Cc1occc1S	1.52%	–
CC(=O)N(CC(=O)N(C)C)c1ccccc1	5.58% [at 42.5 µM]	–
NC(N)=N/N=C/c1c(Cl)cccc1Cl	–	29.8 µM (active)
CCN(CC)C(C)CN1c2ccccc2Sc2ccccc21 (stereo not given)	7.55% [at 42.5 µM]	–
CCCC(=O)OCC	4.03%	–
CC(=O)[C@@]1(O)CC[C@H]2[C@@H]3C[C@H](C)C4=CC(=O)CC[C@]4(C)[C@H]3CC[C@@]21C	-0.707% [at 42.5 µM]	–

Compound	activity change, negative = cytotoxicity	Potency
CCCc1ccccc1	10.9%	–
CC(=O)O[C@H]1C[C@@H]2CC[C@@H]3[C@H](CC[C@@]4(C)[C@H]3C[C@H]([N+]3(C)CCCCC3)[C@@H]4OC(C)=O)[C@@]2(C)C[C@@H]1N1CCCCC1	6.33% [at 42.5 µM]	–
N#CCc1cccc(C(F)(F)F)c1	9.62%	–
CCCCC(CC)COCCCN (stereo not given)	-9.95%	–
CC(=O)/C=C/C1C(C)=CCCC1(C)C (stereo not given)	6.82%	–
Cc1ccc(C(=O)C(C)CN2CCCCC2)cc1 (stereo not given)	0.425% [at 42.5 µM]	–
CCCCCC(CO)CCC (stereo not given)	9.92%	–
O=C1c2cccc(O)c2C(=O)c2c(O)cc(CO)cc21	-8.41%	–
CC(C)NCC(O)COc1ccc(CC(N)=O)cc1 (stereo not given)	10.5%	–
CCN(CC)C(C)=O	9.36%	–
CCCCOCCOCCOCCOCCO	5.98%	–
O=C(O)[C@@H]1[C@H]2C[C@H]3c4[nH]c5ccccc5c4CCN3C[C@@H]2CC[C@@H]1O	2.27% [at 42.5 µM]	–
CCCCCCCCCC=O	14.4%	–
CC(=O)N(O)CCCCCNC(=O)CCC(=O)N(O)CCCCCNC(=O)CCC(=O)N(O)CCCCCN	-5.34% [at 42.5 µM]	–
c1ccc(CNCc2ccccc2)cc1	7.41%	–
CCCCOc1ccc(CC(=O)NO)cc1	–	23.7 µM (active)
C[Si](C)O[Si](C)(C)O[Si](C)(C)O[Si](C)C	9.7%	–
CN(C)CCCOc1nn(Cc2ccccc2)c2ccccc12	-2.87% [at 42.5 µM]	–
COc1ccc(OC)c(OC)c1	10.3%	–
NC(=S)N/N=C/c1cccnc1	7.15% [at 42.5 µM]	–
